DRD3 antagonist: qHTS of D3 Dopamine Receptor Antagonist: qHTS | D(3) dopamine receptor (Homo sapiens), P35462 | AID 652054, 2013 | max response, negative = inhibition, % | D3R cells, DiscoveRx beta-arrestin luminescence, antagonist mode; active compounds read low | 360,000 compounds, 2.5% hits; in the data active means max response below about -50%; inconclusive means no clear call, values can overlap the other calls
Target sequence (P35462 whole entry, looked up): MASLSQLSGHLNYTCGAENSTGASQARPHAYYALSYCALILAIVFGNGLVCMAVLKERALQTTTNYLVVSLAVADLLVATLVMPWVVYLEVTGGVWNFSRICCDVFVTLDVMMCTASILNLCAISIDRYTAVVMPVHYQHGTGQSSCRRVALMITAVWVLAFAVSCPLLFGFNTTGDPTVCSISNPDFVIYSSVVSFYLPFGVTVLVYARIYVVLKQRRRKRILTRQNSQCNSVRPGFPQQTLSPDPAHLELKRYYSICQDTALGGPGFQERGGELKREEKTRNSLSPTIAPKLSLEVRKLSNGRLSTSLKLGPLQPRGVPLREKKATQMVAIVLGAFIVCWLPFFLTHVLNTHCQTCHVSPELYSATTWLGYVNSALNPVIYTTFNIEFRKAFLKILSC
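Cells expressing the human receptor were seeded at 1500 cells/well, incubated overnight at 37 degrees C in 5% CO2, then exposed to library compounds with dopamine controls for 90 minutes at 37 degrees C before luminescent detection.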
SW480 rereplic: A quantitative high throughput screen for small molecules that induce DNA re-replication in SW480 colon adenocarcinoma cells; Potency, µM (titrated, usually from 46.1 µM), usual class: activators; 340,000 compounds, 1.8% hits; SW480 DNA re-replication, Hoechst DNA content imaging, 48 h; further: nearly all actives have a fitted effect of over 55% in size
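First, 250 cells per well were seeded. Next, compound or vehicle (23 nL) was pinned in, plates sat 48 hr at 37 C. Finally Hoechst was added for 40 min before fluorescence scanning.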
KB-V1 MDR tox: qHTS assay for MDR1-selective chemotherapeutics: Primary screen using the drug-selected MDR subline cells KB-V1; KB-V1 MDR cells viability, CellTiter-Glo, 72 h; 400,000 compounds, 3.4% hits; AID 1347076, 2019; Potency, µM (top dose mostly 46.1 µM), hits mostly cytotoxic; further: nearly all actives have a fitted effect of over 60% in size
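Following 72 h at 37 degrees C with compound, KB-V1 cell viability was read by CellTiter-Glo luminescence, medium being phenol-red-free DMEM plus 10% FBS; concentration-response parameters came from normalized, curve-fitted qHTS data.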
MCF10A rerep: A quantitative high throughput screen for small molecules that induce DNA re-replication in MCF 10a normal breast cells; MCF 10A DNA re-replication, Hoechst nuclear intensity, 48 h; Potency, µM (doses to about 46.1 µM), usual class: activators; 350,000 compounds, 2.9% hits; AID 624296, 2012; further: nearly all actives have a fitted effect of over 50% in size
D3 ag: qHTS of D3 Dopamine Receptor Agonist: qHTS; D(3) dopamine receptor (Homo sapiens), P35462; D3R DiscoveRx beta-arrestin cells, luminescence, 90 min; max activation, %; 410,000 compounds, 0.58% hits; in the data active means max activation above about 30%
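Agonist mode: compounds and dopamine controls were applied to plated cells for 90 min at 37 degrees C after an overnight attachment at 1500 cells/well. Luminescent read-out followed 30 - 60 minutes at room temperature with DiscoveRx detection reagent.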
KB-3-1 tox: qHTS assay for MDR1-selective chemotherapeutics: Primary screen using the parental adenocarcinoma cell KB-3-1 | KB-3-1 viability, CellTiter-Glo ATP luminescence, 72 h | Potency, µM (series often up to 46.1 µM), actives largely listed as cytotoxic | 400,000 compounds, 1.4% hits; further: nearly all actives have a fitted effect of over 60% in size
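72 h, 37 °C compound treatment of KB-3-1 parental cells; CellTiter-Glo added, 10 min, luminescence read. Data corrected against DMSO-only plates and normalized before curve fitting.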
A number is an active result; i = inactive; ? = inconclusive; nt = not tested or not shown; [ ] = another dose, or the depositor's remark. Most compounds without a hit are left out; they make up all but 8.9% or so of the library. Unless noted, the call rests on the fitted dose curve; in most records, active means well fitted curve in the direction sought with a large enough effect; inconclusive means small, poorly fitted or top-dose-only effect, or another doubt; inactive means no such curve, though single readings can be large; an effect the other way counts as inactive or inconclusive.

SMILES	DRD3 antagonist	SW480 rereplic	KB-V1 MDR tox	MCF10A rerep	D3 ag	KB-3-1 tox
Cc1ccc(C(C)C)c(OCC(O)CN2CCc3ccccc3C2)c1 (stereo unspecified)	?	?	?	?	i	?
Cn1c(NCc2ccco2)nc2c1c(=O)n(Cc1ccc(Cl)cc1Cl)c(=O)n2C	i	16.4µM	i	?	i	i
COc1ccc(OC)c(CNc2ncc(-c3ccc(Cl)cc3)n2C)c1	nt	nt	i	nt	i	i
CC1=NN(C(=O)c2cccc(Cn3nc(C)c([N+](=O)[O-])c3C)c2)C(O)(C(F)(F)F)C1 (stereo unspecified)	i	?	?	5.8µM	i	i
C/C=C/c1ccc(OCCCCOc2c(OC)cccc2OC)c(OC)c1	i	i	i	i	i	i
CCC(C(=O)O)n1ccc2cc(S(=O)(=O)N3CCCCC3)ccc21 (stereo unspecified)	nt	nt	?	nt	i	i
COc1ccc(CCn2c(=N)c(C(=O)NC3CCCC3)cc3c(=O)n4cccc(C)c4nc32)cc1	i	?	?	i	i	?
c1ccc2c(N3CCCCC3)nc(N3CCCC3)nc2c1	i	i	16µM	i	i	i
Clc1ccccc1OCCN1CCCCC1	-80	i	i	i	i	i
COc1ccc(CNC(=O)c2cnn3c(C)c(Cc4c(F)cccc4Cl)c(C)nc23)cc1	nt	nt	i	nt	i	?
COc1ccc(NC(=O)CSCc2cc(=O)c3cc(C)ccc3[nH]2)cc1	nt	nt	?	nt	i	i
CCCOc1ccc(C2c3c(oc4ccccc4c3=O)C(=O)N2c2nc(C)c(C(=O)OCC)s2)cc1 (stereo unspecified)	nt	nt	i	nt	i	i
O=c1cc(CN2CCN(c3ccccc3F)CC2)c2cc3c(cc2o1)CCCC3	-61.9	i	i	i	i	i
CC(C)N(c1ccccc1)c1ccc(NC(=O)C2CCCO2)cc1 (stereo unspecified)	i	i	21µM	i	i	i
Cc1ccc(-c2cn3cccnc3n2)cc1NC(=O)Cc1ccccc1	nt	nt	nt	nt	i	nt
Cc1cc(C)n(-c2nc3ccccc3nc2Nc2ccc3c(c2)OCO3)n1	i	i	i	16µM	i	i
Cc1ccc(NC(=S)NNC(=O)Nc2ccccc2)cc1	-52	i	i	i	i	i
COc1cc2[nH]c(=S)n(Cc3ccc(C)cc3)c(=O)c2cc1OC	i	i	i	13µM	i	i
CCCCOc1cc(C)nc(NCc2ccccc2)n1	i	?	?	?	i	10µM
O=C(Nc1ccc(Cl)cc1)Nc1ccc2c(c1)N1CCN=C1S2	i	i	?	?	i	i
CC(C)c1ccc(Nc2cc(C(=O)NCCc3ccccc3)c3ccccc3n2)cc1	nt	nt	i	nt	i	i
O=C(COc1ccc(Cl)cc1Cl)NC(=O)N1CCOCC1	-58	i	i	i	i	i
Cc1nn2c(N3CCN(C)CC3)c3c(nc2c1-c1ccccc1)CCCC3	-50	i	i	?	i	i
CS(=O)(=O)c1ccc(N)c(SSc2cc(S(C)(=O)=O)ccc2N)c1	i	i	i	3.66µM	i	i
COc1ccc(NC(=O)CN2CCCN(Cc3ccc(Cl)cc3)S2(=O)=O)cc1Cl	nt	nt	i	nt	i	i
SMILES	DRD3 antagonist	SW480 rereplic	KB-V1 MDR tox	MCF10A rerep	D3 ag	KB-3-1 tox
COc1cccc(NC(=O)CN2C=NS(=O)(=O)c3ccccc32)c1	nt	nt	i	nt	i	i
COc1cc(OC)cc(C(=O)NCCCCCCNC(=O)c2cc(OC)cc(OC)c2)c1	i	?	18µM	i	i	i
O=[N+]([O-])/C=C\c1ccc(N2CCOCC2)cc1	i	15µM	?	i	i	?
CCOc1ccc(OCC)c(NC(=O)CCn2c(=O)oc3ccccc32)c1	i	i	8.2µM	i	i	i
NCCC1CN(C(=O)OCc2ccccc2)c2ccccc21 (stereo unspecified)	i	10.3µM	i	i	i	i
Cc1cc(-n2c(=O)[nH]c(=O)n(C)c2=O)ccc1Oc1ccc(S(=O)(=O)C(F)(F)F)cc1	nt	nt	nt	nt	i	nt
Oc1cc2ccccc2cc1-c1n[nH]c(=S)o1	-50	i	i	i	i	i
O=C(CN(Cc1ccc(Br)cc1)S(=O)(=O)c1ccccc1)NCc1cccnc1	i	i	nt	?	i	nt
Cc1ccc(Cn2c(=N)c(C(=O)NCc3ccco3)cc3c(=O)n4ccccc4nc32)cc1	i	3.5µM	i	11µM	i	?
COc1ccc2c(c1)c(C(=O)CN1CCN(Cc3ccccc3)CC1)c(C)n2C	i	i	?	?	i	i
CC(C)c1ccc(NC(=O)CSC2=Nc3ccccc3C3=NC(CCC(=O)NCc4cccs4)C(=O)N23)cc1 (stereo unspecified)	nt	nt	i	nt	i	i
CC(C)OC(=O)c1c(NC(=O)c2cccs2)sc2c1CCCC2	i	i	i	16µM	i	i
COc1ccc(CN2CCC(CNC(=O)NC3CCCCC3)CC2)cc1	-54	i[9.22 µM]	i	i	i	i
CCN(CCCNC(=O)CN1N=C(c2ccc(C)cc2)CCC1=O)c1ccccc1	nt	nt	nt	nt	i	nt
CN(C)CCCN(C(=O)c1ccc2c(c1)CCCC2)c1nc2ccc(F)cc2s1	i	?	4.1µM	?	i	i
CCSC1=NS(=O)(=O)c2ccccc21	nt	nt	?	nt	nt	i
CC(C)C[C@@H](CSc1ccc(Br)cc1)N1CCN(CCc2ccccc2)CCC1=O	?	i	i	i	i	?
CC(NC(=O)/C(=C/c1ccc(OC(F)F)cc1)c1ccccc1)c1ccccc1 (stereo unspecified)	i	i	6.5µM	?	i	?
Cc1nc(C#N)c(N/N=C/c2c(F)cccc2Cl)o1	-64	i	i	i	i	i
CN(C)C(=O)c1ccc(-c2n[nH]c(=O)c3ccccc23)cc1	i	i	i	0.82µM	i	i
O=C(O)/C=C/c1ccc([N+](=O)[O-])o1	i	?	i	?	i	i
O=S1(=O)N=C(Sc2cccc3cccnc23)c2ccccc21	nt	nt	?	nt	nt	9.2µM
NCCNc1ccc([N+](=O)[O-])c(Sc2nc3ccccc3[nH]2)c1	i	i	i	i	i	i

From PubChem BioAssay
